Several values for one entry are separate records, joined by “and”; a condition that tells them apart may be missing. Identical values can stand only once. A structure can be active in one record and inactive in another. Activity calls are given as the source filed them. The calls were made as follows: active = hit-call score of the fitted dose curve at least 0.9, where 1 is the maximum; inactive = score below 0.9.
What was measured:
[1] = ATG_CMV_CIS: Attagene CIS-FACTORIAL HepG2 Assay for human CMV (Internal Marker) (AID 2282928); details: HepG2 CMV promoter reporter, transcription factor profiling; actives raise or lower the signal;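 also: endpoint acts as a background internal control marker rather than a target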
Procedure, shortened: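 Fluorescence intensity of RT-PCR-derived reporter fragments, resolved by capillary electrophoresis, gives the signal. HepG2 liver cells bearing transfected cis-element reporters were treated 24 h; activity in either direction was fit relative to DMSO-treated controls.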

[2] = biological target: Aryl hydrocarbon receptor (Homo sapiens) (UniProt P35869); experiment: ATG_Ahr_CIS: Attagene CIS-FACTORIAL HepG2 Assay for human Aryl Hydrocarbon Receptor (Ahr) (AID 2282930); details: HepG2 AhR cis-factorial reporter transcription; actives raise or lower the signal
Aryl hydrocarbon receptor (Homo sapiens), sequence (P35869 whole entry, looked up): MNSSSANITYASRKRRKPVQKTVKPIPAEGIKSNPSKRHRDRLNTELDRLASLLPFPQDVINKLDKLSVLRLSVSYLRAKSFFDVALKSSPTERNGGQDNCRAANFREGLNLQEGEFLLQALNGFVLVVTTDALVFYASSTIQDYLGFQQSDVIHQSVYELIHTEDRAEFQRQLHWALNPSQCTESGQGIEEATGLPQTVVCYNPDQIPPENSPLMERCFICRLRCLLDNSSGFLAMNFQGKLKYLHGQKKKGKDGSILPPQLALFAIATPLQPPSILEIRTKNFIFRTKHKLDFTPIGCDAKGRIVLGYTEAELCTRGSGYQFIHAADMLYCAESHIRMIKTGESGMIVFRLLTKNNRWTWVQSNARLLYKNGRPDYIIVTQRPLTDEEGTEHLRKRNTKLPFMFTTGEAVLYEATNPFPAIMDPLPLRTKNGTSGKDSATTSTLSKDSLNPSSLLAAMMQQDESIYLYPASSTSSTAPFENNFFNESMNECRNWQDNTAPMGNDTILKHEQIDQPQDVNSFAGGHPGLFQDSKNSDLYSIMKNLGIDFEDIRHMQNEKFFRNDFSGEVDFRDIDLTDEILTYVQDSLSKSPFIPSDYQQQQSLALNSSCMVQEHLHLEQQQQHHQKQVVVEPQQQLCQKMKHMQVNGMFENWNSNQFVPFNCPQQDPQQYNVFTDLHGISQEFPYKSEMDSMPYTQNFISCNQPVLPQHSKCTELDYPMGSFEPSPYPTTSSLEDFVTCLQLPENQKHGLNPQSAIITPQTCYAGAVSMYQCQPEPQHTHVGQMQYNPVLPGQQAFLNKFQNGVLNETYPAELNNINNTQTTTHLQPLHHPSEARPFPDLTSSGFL
Procedure, shortened: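 Values derive from bidirectional fitting against DMSO negative control. Underlying signal: cis-element reporter mRNA in transiently transfected HepG2, harvested 24 h post-dose and measured by RT-PCR plus capillary electrophoresis.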

[3] = ATG_AP_1_CIS: Attagene CIS-FACTORIAL HepG2 Assay for human Activator Protein 1 (AP-1) (AID 2282931); details: HepG2 Attagene cis-factorial AP-1 reporter mRNA; actives raise or lower the signal
Procedure, shortened: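 HepG2 cells transiently transfected with cis-element-driven multiplex reporter units; 24 h compound exposure. Reporter mRNA quantified by RT-PCR, FAM-labelled fragments resolved by capillary electrophoresis; bidirectional fit versus DMSO baseline.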

[4] = ATG_AP_2_CIS: Attagene CIS-FACTORIAL HepG2 Assay for human Activator Protein 2 (AP-2) (AID 2282932); details: HepG2 AP-2 cis-reporter, Attagene transcription factor profiling; AC50: actives raise or lower the signal unless noted; outcome: actives raise or lower the signal unless noted
Procedure, shortened: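 Cells (HepG2) transfected with promoter-driven reporter constructs, treated 24 h. Total RNA reverse-transcribed, reporter cDNA PCR-amplified, FAM-labelled by primer extension, digested, resolved by capillary electrophoresis. Activity fitted both directions versus DMSO.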

[5] = ATG_BRE_CIS: Attagene CIS-FACTORIAL HepG2 Assay for human Bone Morphogenetic Protein (BMP) Response Element (BRE) (AID 2282933); details: HepG2 BMP response element reporter, Attagene transcription factor profiling; actives raise or lower the signal
Procedure, shortened: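 A HepG2 multiplex reporter system measured inducible reporter mRNA 24 h post-dosing. Detection: RT-PCR, 6-FAM primer extension, HpaI digestion, capillary electrophoresis. Activity fitted bidirectionally relative to DMSO.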

[6] = biological target: Retinoic acid receptor alpha (Homo sapiens) (UniProt P10276); experiment: ATG_DR5_RAR_CIS: Attagene CIS-FACTORIAL HepG2 Assay for human Retinoic Acid Receptor Alpha (RARE), DR5 submotif (AID 2282934); details: HepG2 Attagene cis-factorial RARE DR5 reporter, mRNA; actives raise or lower the signal
Retinoic acid receptor alpha (Homo sapiens), sequence (P10276 whole entry, looked up): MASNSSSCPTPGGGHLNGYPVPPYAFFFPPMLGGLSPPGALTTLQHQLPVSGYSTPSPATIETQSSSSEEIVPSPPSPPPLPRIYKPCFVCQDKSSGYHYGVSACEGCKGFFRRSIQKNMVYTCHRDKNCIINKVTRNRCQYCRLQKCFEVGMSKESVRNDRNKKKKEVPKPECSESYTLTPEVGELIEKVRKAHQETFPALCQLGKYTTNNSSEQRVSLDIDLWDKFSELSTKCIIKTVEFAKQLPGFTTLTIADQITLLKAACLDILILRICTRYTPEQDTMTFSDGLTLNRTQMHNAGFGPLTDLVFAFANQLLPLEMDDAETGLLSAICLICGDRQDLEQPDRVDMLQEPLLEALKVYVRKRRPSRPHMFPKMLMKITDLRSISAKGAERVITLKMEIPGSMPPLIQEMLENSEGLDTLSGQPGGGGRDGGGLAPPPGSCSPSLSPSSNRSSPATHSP
Procedure, shortened: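 Endpoint fitted in both directions relative to DMSO as negative control. It reflects DR5 cis-element reporter mRNA induction in transiently transfected HepG2 cells, measured 24 h after dosing through RT-PCR and fluorescent capillary electrophoresis.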

[7] = biological target: Transcription factor E2F1 (Homo sapiens) (UniProt Q01094); experiment: ATG_E2F_CIS: Attagene CIS-FACTORIAL HepG2 Assay for human E2F Transcription Factor 1 (AID 2282935); details: HepG2 Attagene cis-reporter, E2F reporter RNA transcripts; actives raise or lower the signal
Transcription factor E2F1 (Homo sapiens), sequence (Q01094 whole entry, looked up): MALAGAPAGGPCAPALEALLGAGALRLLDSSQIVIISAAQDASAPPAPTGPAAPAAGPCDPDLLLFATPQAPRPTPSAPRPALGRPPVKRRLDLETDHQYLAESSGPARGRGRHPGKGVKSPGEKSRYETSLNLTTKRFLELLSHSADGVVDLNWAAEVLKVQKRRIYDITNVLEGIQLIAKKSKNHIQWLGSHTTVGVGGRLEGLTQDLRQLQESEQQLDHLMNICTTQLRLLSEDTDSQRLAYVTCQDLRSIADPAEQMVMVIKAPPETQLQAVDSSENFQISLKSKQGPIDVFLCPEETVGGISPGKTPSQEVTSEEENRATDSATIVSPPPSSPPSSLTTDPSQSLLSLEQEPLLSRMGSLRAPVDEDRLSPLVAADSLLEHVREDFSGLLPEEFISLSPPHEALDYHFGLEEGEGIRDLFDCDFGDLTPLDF
Procedure, shortened: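 First, HepG2 cells were transfected with reporter transcription units. Next, they were dosed for 24 h. Then RNA was isolated, converted to cDNA, PCR-amplified, FAM-labeled, HpaI-digested and analyzed by capillary electrophoresis.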

[8] = ATG_E_Box_CIS: Attagene CIS-FACTORIAL HepG2 Assay for human Enhancer Box (E-box) (AID 2282936); details: HepG2 E-box cis-reporter transcription, actives raise or lower the signal
Procedure, shortened: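 Endogenous transcription factor activity was sensed in human HepG2 liver cells through transfected cis-promoter reporter units. After 24 h of dosing, total RNA was reverse-transcribed and reporter cDNA resolved by capillary electrophoresis.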

[9] = ATG_M_61_CIS: Attagene CIS-FACTORIAL HepG2 Assay for M61 Transcription Factor (Internal Marker) (AID 2282937); details: HepG2 Attagene CIS-FACTORIAL M61 internal marker reporter; actives raise or lower the signal
Procedure, shortened: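 HepG2 cells transiently transfected with cis-element-driven multiple reporter transcription units, dosed for 24 h. Reporter mRNA measured by RT-PCR, 6-FAM primer-extension labelling, HpaI digestion and capillary electrophoresis; bidirectional fit versus DMSO baseline.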

[10] = ATG_DR4_LXR_CIS: Attagene CIS-FACTORIAL HepG2 Assay for human Liver X Receptor (LXR), DR4 submotif (AID 2282929); details: HepG2 Attagene DR4 cis-reporter, mRNA transcription; AC50: actives raise or lower the signal unless noted; outcome: actives raise or lower the signal unless noted
Procedure, shortened: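 HepG2 cells transiently transfected with cis-promoter-driven multiplexed reporter units (DR4 element) were dosed for 24 h. Reporter mRNA was quantified by RT-PCR, fluorescent primer extension, HpaI digestion and capillary electrophoresis; bidirectional fitting versus DMSO baseline.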

Measured: AC50

CCC(=O)O
not listed: [10]
inactive: all other assays above

C=CC(=C)CC/C=C(\C)CCC=C(C)C
not listed: [3] | [6]
inactive: all other assays above

COC(=O)C(F)(F)C(F)(F)C(F)(F)C(F)(F)C(F)(F)F
not listed: [10]
inactive: all other assays above

Cc1cc(C(C)(C)C)c(O)c(C(C)(C)C)c1
active: [1] 25.3 µM and 60 µM | [3] 50.7 µM and 80.6 µM | [8] 56.6 µM
inactive: [2] | [4] | [5] | [7] | [8] | [9]

CC(C)(C)C1CCCCC1O (stereo not given)
not listed: [3]
inactive: all other assays above

NC(C(F)(F)F)C(F)(F)F
not listed: [10]
inactive: all other assays above

CN(Cc1cnc2nc(N)nc(N)c2n1)c1ccc(C(=O)N[C@@H](CCC(=O)O)C(=O)O)cc1
not listed: [2]
inactive: all other assays above

CCCCC(CC)C(=O)O (stereo not given)
not listed: [2] | [3] | [6]
inactive: all other assays above

CCc1ccccc1O
active: [2] 10.3 µM
not listed: [10]
inactive: all other assays above

CC(C)[C@@H]1CC[C@@H](C)C[C@H]1O
not listed: [10]
inactive: all other assays above

C=CC(C)(CCC=C(C)C)OC(C)=O (stereo not given)
not listed: [3] | [9] | [10]
inactive: all other assays above

OCC(F)(F)C(F)(F)C(F)(F)C(F)(F)C(F)(F)C(F)(F)C(F)(F)C(F)(F)C(F)(F)C(F)(F)C(F)(F)F
not listed: [3] | [10]
inactive: all other assays above

Cc1cc(C(=C2C=CC(=Nc3ccc(S(=O)(=O)O)cc3)C=C2)c2ccc(Nc3ccc(S(=O)(=O)O)cc3)cc2)cc(S(=O)(=O)O)c1N
not listed: [10]
inactive: all other assays above

Cc1[nH]nc2c1N=C(c1ccccc1Cl)c1cc([N+](=O)[O-])ccc1N2
active: [1] 1.58 µM | [10] 2.67 µM | [3] 125 nM | [4] 3.12 µM
not listed: [2]
inactive: all other assays above

CC1=NN(c2ccccc2)C(=O)C1
not listed: [2] | [3]
inactive: all other assays above

O=C(CC(=O)C(F)(F)C(F)(F)C(F)(F)F)c1cccs1
active: [1] 50 µM | [2] 11.4 µM and 50 µM | [3] 35.2 µM and 42 µM
inactive: [4] inactive [setting not given] | [5] | [7] | [8]

CCOC(C)=O
not listed: [2]
inactive: all other assays above

N=C(N)c1ccc(OCCCCCOc2ccc(C(=N)N)cc2)cc1
inactive: [4] | [6] | [7]
active: [1] 0.781 µM | [10] 116 µM | [3] 813 nM | [5] 23.3 µM | [8] 137 µM

Nc1ccn([C@@H]2O[C@H](CO)[C@@H](O)C2O)c(=O)n1 (stereo not given in full)
not listed: [9] | [10]
inactive: all other assays above
